Our source for the survival values is PubChem BioAssay AID463173 (ICCB-Longwood Screening Facility, Harvard Medical School, 2010).

The campaign covered roughly 52,000 compounds. About 1,700 (3.3%) were called active. No stated cut-off is given here; in the data, active means survival mostly below about 52% (no sharp cut-off); inactive means mostly above about 56%. Many of the other results were omitted from the sample, so actives are more common in it than they were.

In this assay the test system is Wild type. As to the kind of experiment: growth inhibition of S. aureus wild type versus tarO mutant, primary screen, teichoic acid synthesis inhibitors, RN4220, OD600 (AID 463173). The note with it: S. aureus RN4220 wild type/DeltatarO growth, OD600, 18 h, stronger effect = lower value, screened at 18.75 µg/mL (by protocol).
Take `Cc1cc(C)nc(Nc2nc3ccccc3s2)n1`: the survival is 109% (inactive).
The value for `Cc1ccc(/C=C/c2nc3ccccc3n2S(=O)(=O)c2ccc(Br)cc2)cc1` was 70% (inactive); that for `CCc1ccc(OCC(=O)Nc2c(C(=O)c3ccccc3)oc3ccccc23)cc1` was 65% (inactive); that for `O=S(=O)(NCc1ccc(F)cc1)c1ccc2[nH]c3c(c2c1)CCCCC3` was 55% (inactive).
The value for `O=C(Oc1ccc(Cl)cc1)c1cc(-c2ccc3c(c2)OCCO3)on1` was 108% (inactive).
Then `CCC(=O)N1CCc2cc(Br)cc(S(=O)(=O)N3CCC(C(=O)Nc4ccc(OC)cc4)CC3)c21`, with 0% (active).
As for `COc1ccc(Cn2c(CO)cnc2SCc2ccccc2)cc1`, the survival was 69% (inactive).
The value for `CC(C)c1ccc(C2=CC(c3cccc(Cl)c3)n3ncnc3N2)cc1` (stereo not given) was -3% (active); that for `COc1ccc(C(=O)c2sc(Nc3cc(Cl)ccc3C)nc2N)cc1OC` was 129% (inactive); that for `CCOC(=O)c1ccc(CSc2nnc3cc(C)c4ccccc4n23)cc1` was 108% (inactive).
For `COc1ccc(C2=NC(c3ccncc3)=Nc3ccc(Br)cc3N2)cc1`, the survival was 94% (inactive).
Take `Oc1ccc(/C=C/c2nc(-c3ccccc3O)n(-c3ccccc3)n2)c(O)c1`: the survival is -1% (active).
Regarding `Cc1c(Cl)cccc1NC(=O)Nc1nnc(N(C)C2CCCCC2)s1`, the survival is 111% (inactive).
As to `CCCN(CCC)CC(O)Cn1cc(/C=C/C(=O)c2ccc(OC)cc2)c2ccccc21` (stereo not given), the survival was 1% (active).
Then `COc1ccccc1CCNC(=O)c1cccn1-c1nnc(N2CCCCC2)s1`, with 87% (inactive); and `CN(C)c1ncnc(Cl)c1N`, with 101% (inactive); and `CC(C)(C)OC(=O)N1CCC(c2c(C(=O)NCc3ccc(F)cc3)cnn2-c2ccc(F)cc2)CC1`, with -6% (active).
The value for `O=C(CN(c1ccc(Cl)c(C(F)(F)F)c1)S(=O)(=O)c1ccccc1)Nc1cccnc1` was 64% (inactive); that for `Cc1cccc(-n2c(SCC(=O)Nc3ccccc3Cl)nc3n[nH]c(C)c3c2=N)c1` was 72% (inactive).
Then `COc1cc2c(cc1NC(=O)C(C)Oc1ccc(Cl)cc1Cl)oc1ccccc12` (stereo not given), with 49% (inactive).
Take `Cc1ccccc1CN1CCN(CC(=O)NCc2ccccc2Cl)C1=O`: the survival is 77% (inactive).
For `C=CCc1ccccc1OCc1nc2ccccc2n1CC`, the survival is 76% (inactive).
Turning to `COc1cccc(C2CC(=O)Nc3c2ccc(C)c3C)c1OC` (stereo not given), the survival is 87% (inactive).
Take `CC(C)N(Cc1ccccc1)C(=O)Cn1ncc2c3ccccc3n(Cc3ccccc3)c2c1=O`: the survival is 96% (inactive).
As to `CCc1nnc2c(N3CCN(c4cc(Cl)ccc4C)CC3)nc3ccccc3n12`, the survival was -6% (active).
Then `Cc1ccc(OCCCCn2c(-c3ccc(Cl)cc3)nc3ccccc3c2=O)cc1`, with 67% (inactive); and `Cc1cccc(Nc2sc(C(=O)c3ccc(Cl)cc3)c(N)c2C(N)=O)c1`, with 45% (inactive); and `COc1cccc(OCc2nc3ccccc3n2CCOc2ccccc2)c1`, with 74% (inactive).
Turning to `CC(C)c1ccc(NS(=O)(=O)c2ccc3[nH]cc(C(=O)NC4CCCCC4)c(=O)c3c2)cc1`, the survival was 13% (inactive).
For the molecule `CC(=O)Nc1cc(C(=O)NCc2ccc(C)cc2)ccc1S(=O)(=O)c1ccc(Cl)cc1`, the survival was 85% (inactive).
